In PubChem BioAssay (EPA / NIEHS) one finds outcome and AC50 data, which are given here for 16 molecules.

Structures are written as SMILES. “And” between values parts separate entries of the source, which are not always exact repeats. Equal entries are not always repeated. The source made the active and inactive calls. The calls were made as follows: active = hit-call score of the fitted dose curve at least 0.9, where 1 is the maximum; inactive = score below 0.9.

System in the first test: not listed separately
Kind of test: CCTE_Padilla_ZF_Score.Blood_pooling: CCTE's 144 Hour Post-fertilization zebrafish Assay Score for Blood Pooling, Padilla Lab (AID 2284415). In a few lines:
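Blood pooling was scored at 6 dpf under a stereo microscope by two blinded assessors, fitted upward against DMSO. Single embryos were dosed at 6–8 hpf in 10% Hanks', kept sealed at 26C (14:10 h cycle) and rinsed at 5 dpf.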
Regarding `O=C(O)C(F)(F)C(F)(F)C(F)(F)C(F)(F)C(F)(F)C(F)(F)C(F)(F)C(F)(F)C(F)(F)C(F)(F)F`, the call was inactive.

In the case of `O=C(O)CCC(F)(C(F)(F)F)C(F)(F)F`, the molecule was classed as inactive.

Consider `O=C(O)C(F)(F)C(F)(F)C(F)(F)C(F)(F)C(F)(F)C(F)(F)F`, for which the molecule was called inactive.

System in another test: not listed separately
As to the kind of experiment: CCTE_Padilla_ZF_Score.Any: CCTE's 144 Hour Post-fertilization zebrafish Assay Score for Any Mortality or Malformation, Padilla Lab (AID 2284416). In a few lines:
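Wild-type zebrafish embryos with chorions, one per well in 10% Hanks' from 6–8 hpf, dosed in sealed plates at 26 C, 14:10 h light:dark; rinsed at 5 dpf; blinded scoring at 6 dpf for death or malformation, versus DMSO.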
As usually defined, the AC50 is the concentration at which the activity in the assay is half-maximal. As for `O=C(O)C(F)(F)C(F)(F)C(F)(F)C(F)(F)C(F)(F)C(F)(F)C(F)(F)C(F)(F)C(F)(F)C(F)(F)F`, the AC50 was 3.35 µM (active).

Turning to `O=C(O)CCC(F)(C(F)(F)F)C(F)(F)F`, the molecule was called inactive.

Turning to `O=C(O)C(F)(F)C(F)(F)C(F)(F)C(F)(F)C(F)(F)C(F)(F)F`, the AC50 was 98.9 µM (active).

The subject of a further test is TTR (gene 7276). Kind of test: CCTE_GLTED_hTTR_0.125uM: CCTE's human Transthyretin (hTTR) Inhibition Assay, with 0.125uM TTR, Great Lakes Toxicology and Ecology Division (GLTED) Lab (AID 2284431).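 Also: hits lower the fluorescence signal relative to DMSO baseline.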 In a few lines: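 Cell-free displacement of the fluorescent probe ANSA from human TTR (0.125uM) after 2 h incubation with test chemical. Fluorescence read at 380 nm excitation/475 nm emission; loss of signal fitted relative to DMSO baseline.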
With `CC(C)(C)CC(C)(C)c1ccc(O)cc1`, the AC50 is 13.1 µM (active).

In the case of `COP(=O)(OC)O/C(=C\Cl)c1cc(Cl)c(Cl)cc1Cl`, the AC50 was 1.18 µM (active).

For `O=[N+]([O-])c1ccc(O)c([N+](=O)[O-])c1`, the AC50 is 0.155 µM (active).

`CCCCCCCCc1ccc(O)cc1`: the AC50 is 1.2 µM (active).

For `COc1cc(-c2ccc(N)c(OC)c2)ccc1N`, the half-maximal activity concentration (AC50) is 104 nM (active) and 2.64 µM (active).

For `Oc1ccc(-c2ccccc2)cc1`, the AC50 was 2.83 µM (active).

For the molecule `CC(C)(c1ccccc1)c1ccc(O)c(C(C)(C)c2ccccc2)c1`, the AC50 is 0.241 µM (active).

Turning to `CCOP(=S)(OCC)SCSP(=S)(OCC)OCC`, the half-maximal activity concentration (AC50) is 1.57 µM (active).

As for `O=C(O)C(F)(F)C(F)(F)C(F)(F)C(F)(F)C(F)(F)C(F)(F)C(F)(F)C(F)(F)C(F)(F)C(F)(F)F`, the AC50 is 0.783 µM (active).

Consider `O=C(O)C(F)(F)C(F)(F)C(F)(F)C(F)(F)C(F)(F)C(F)(F)F`, for which the AC50 was 0.236 µM (active).

In the case of `O=C1C(Cl)=C(Cl)C(=O)c2ccccc21`, the AC50 is 3.67 µM (active).

Take `CCOP(=S)(OCC)Oc1nc(Cl)c(Cl)cc1Cl`: the AC50 is 0.376 µM (active).

Take `ClC(Cl)=C(Cl)C(Cl)=C(Cl)Cl`: the AC50 was 9.92 µM (active).

Take `CCC(C)(C)c1ccc(O)c(C(C)(C)CC)c1`: the AC50 was 3.18 µM (active).

As to `COP(=S)(OC)Oc1ccc(Sc2ccc(OP(=S)(OC)OC)cc2)cc1`, the AC50 is 0.537 µM (active).
